Source: publication PMC11006913
Residue numbers refer to the chain shown, from its start.

Tests used:
Experiment in all cases: PBM; 200 nM protein, PBS
Settings in all cases: dsDNA, one strand shown
HOXB9 [1] = target: HOXB9 (Homo sapiens, UniProt P17482 171-250, T197M)
HOXC9 [2] = target: HOXC9 (Homo sapiens, UniProt P31274 178-260, K195R)
HOXA7 [3] = target: HOXA7 (Homo sapiens, UniProt P31268 116-202)
HOXC10 [4] = target: HOXC10 (Homo sapiens, UniProt Q9NYD6 254-340)
HOXB9 [5] = target: HOXB9 (Homo sapiens, UniProt P17482 171-250)
HOXC9 [6] = target: HOXC9 (Homo sapiens, UniProt P31274 178-260)
HOXD13 [7] = target: HOXD13 (Homo sapiens, UniProt P35453 263-343, T313R)
HOXC9 [8] = target: HOXC9 (Homo sapiens, UniProt P31274 178-260, R193K)
HOXD13 [9] = target: HOXD13 (Homo sapiens, UniProt P35453 263-343)
HOXC10 [10] = target: HOXC10 (Homo sapiens, UniProt Q9NYD6 254-340, K271E)
HOXD13 [11] = target: HOXD13 (Homo sapiens, UniProt P35453 263-343, T313A)
HOXB9 [12] = target: HOXB9 (Homo sapiens, UniProt P17482 171-250, R186Q)
HOXC9 [13] = target: HOXC9 (Homo sapiens, UniProt P31274 178-260, R222W)
HOXA7 [14] = target: HOXA7 (Homo sapiens, UniProt P31268 116-202, W177C)
VENTX [15] = target: T1, VENTX (Homo sapiens, UniProt O95231 78-163, R121Q)
T1 sequence: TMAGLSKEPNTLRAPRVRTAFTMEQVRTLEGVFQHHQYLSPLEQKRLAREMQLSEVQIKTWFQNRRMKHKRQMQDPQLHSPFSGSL

VENTX [16] = target: T2, VENTX (Homo sapiens, UniProt O95231 78-163, Y115F)
T2 sequence: T1 sequence with Y38F, Q44R

PAX4 = target: T3, PAX4 (Homo sapiens, UniProt O43316 9-242)
T3 sequence: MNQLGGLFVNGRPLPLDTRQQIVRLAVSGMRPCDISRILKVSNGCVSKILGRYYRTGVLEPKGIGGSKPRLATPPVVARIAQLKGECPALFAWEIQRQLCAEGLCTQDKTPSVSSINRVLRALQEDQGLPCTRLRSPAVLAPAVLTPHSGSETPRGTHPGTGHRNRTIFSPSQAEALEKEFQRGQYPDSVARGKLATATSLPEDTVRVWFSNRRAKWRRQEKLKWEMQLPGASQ

VENTX [17] = target: T4, VENTX (Homo sapiens, UniProt O95231 78-163)
T4 sequence: T1 sequence with Q44R

VAX1 [18] = target: VAX1 (Homo sapiens, UniProt Q5SQQ9 86-172)
VAX1 [19] = target: VAX1 (Homo sapiens, UniProt Q5SQQ9 86-172, T142I)
VAX1 [20] = target: VAX1 (Homo sapiens, UniProt Q5SQQ9 86-172, K157R)
HOXB6 [21] = target: HOXB6 (Homo sapiens, UniProt P17509 132-218, K202E)
HOXA4 = HOXA4 (Homo sapiens, UniProt Q00056 201-287, W262F)
HOXB6 [22] = target: HOXB6 (Homo sapiens, UniProt P17509 132-218)
ALX4 = ALX4 (Homo sapiens, UniProt Q9H161 200-286, Q225E)
Sequence of ALX4 (Q9H161 200-286 Q225E): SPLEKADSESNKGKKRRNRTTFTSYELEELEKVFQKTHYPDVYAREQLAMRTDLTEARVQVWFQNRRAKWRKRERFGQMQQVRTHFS

Sequence of HOXB9 (Homo sapiens, UniProt P17482 171-250) (P17482 171-250): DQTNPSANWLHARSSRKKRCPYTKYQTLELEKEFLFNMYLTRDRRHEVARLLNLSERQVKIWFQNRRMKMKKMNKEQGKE
Sequence of HOXC9 (Homo sapiens, UniProt P31274 178-260, R193K) (P31274 178-260 R193K): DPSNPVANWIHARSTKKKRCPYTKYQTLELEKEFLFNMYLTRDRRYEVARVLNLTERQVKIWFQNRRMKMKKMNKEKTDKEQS
Sequence of HOXD13 (Homo sapiens, UniProt P35453 263-343) (P35453 263-343): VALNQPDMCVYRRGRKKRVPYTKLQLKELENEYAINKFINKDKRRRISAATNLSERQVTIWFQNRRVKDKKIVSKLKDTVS
Sequence of HOXA7 (Homo sapiens, UniProt P31268 116-202) (P31268 116-202): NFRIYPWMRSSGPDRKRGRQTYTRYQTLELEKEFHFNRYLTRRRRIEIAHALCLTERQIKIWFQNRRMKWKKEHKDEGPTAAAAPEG
Sequence of HOXC9 (Homo sapiens, UniProt P31274 178-260) (P31274 178-260): as the sequence (P31274 178-260 R193K) above, with K16R counted along it
Sequence of HOXA7 (Homo sapiens, UniProt P31268 116-202, W177C) (P31268 116-202 W177C): as the sequence (P31268 116-202) above, with W62C counted along it
Sequence of HOXD13 (Homo sapiens, UniProt P35453 263-343, T313A) (P35453 263-343 T313A): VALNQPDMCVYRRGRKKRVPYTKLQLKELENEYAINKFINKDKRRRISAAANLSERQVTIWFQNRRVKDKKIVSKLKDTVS
Sequence of HOXC9 (Homo sapiens, UniProt P31274 178-260, K195R) (P31274 178-260 K195R): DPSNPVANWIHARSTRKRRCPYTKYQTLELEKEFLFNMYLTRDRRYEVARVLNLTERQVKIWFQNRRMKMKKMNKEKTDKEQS
Sequence of HOXB9 (Homo sapiens, UniProt P17482 171-250, R186Q) (P17482 171-250 R186Q): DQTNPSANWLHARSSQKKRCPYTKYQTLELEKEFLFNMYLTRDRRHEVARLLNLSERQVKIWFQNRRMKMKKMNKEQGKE
Sequence of HOXD13 (Homo sapiens, UniProt P35453 263-343, T313R) (P35453 263-343 T313R): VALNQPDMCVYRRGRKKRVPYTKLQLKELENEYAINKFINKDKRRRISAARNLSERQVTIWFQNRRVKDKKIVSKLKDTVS
Sequence of HOXC10 (Homo sapiens, UniProt Q9NYD6 254-340, K271E) (Q9NYD6 254-340 K271E): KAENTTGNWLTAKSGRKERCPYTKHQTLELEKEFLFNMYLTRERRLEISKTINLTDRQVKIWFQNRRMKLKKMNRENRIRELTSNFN
Sequence of HOXB9 (Homo sapiens, UniProt P17482 171-250, T197M) (P17482 171-250 T197M): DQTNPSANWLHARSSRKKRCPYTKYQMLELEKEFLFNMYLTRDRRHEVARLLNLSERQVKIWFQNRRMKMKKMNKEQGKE
Sequence of HOXC9 (Homo sapiens, UniProt P31274 178-260, R222W) (P31274 178-260 R222W): as the sequence (P31274 178-260 R193K) above, with K16R, R45W counted along it
Sequence of HOXC10 (Homo sapiens, UniProt Q9NYD6 254-340) (Q9NYD6 254-340): as the sequence (Q9NYD6 254-340 K271E) above, with E18K counted along it
Sequence of VAX1 (Homo sapiens, UniProt Q5SQQ9 86-172, K157R) (Q5SQQ9 86-172 K157R): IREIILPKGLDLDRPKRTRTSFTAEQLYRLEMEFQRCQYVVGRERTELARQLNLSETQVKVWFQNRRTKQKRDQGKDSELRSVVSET
Sequence of VAX1 (Homo sapiens, UniProt Q5SQQ9 86-172, T142I) (Q5SQQ9 86-172 T142I): as the sequence (Q5SQQ9 86-172 K157R) above, with T57I, R72K counted along it
Sequence of HOXB6 (Homo sapiens, UniProt P17509 132-218) (P17509 132-218): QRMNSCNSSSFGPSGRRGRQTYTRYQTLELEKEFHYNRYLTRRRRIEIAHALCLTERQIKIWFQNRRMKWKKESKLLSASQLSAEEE
Sequence of HOXB6 (Homo sapiens, UniProt P17509 132-218, K202E) (P17509 132-218 K202E): as the sequence (P17509 132-218) above, with K71E counted along it
Sequence of VAX1 (Homo sapiens, UniProt Q5SQQ9 86-172) (Q5SQQ9 86-172): as the sequence (Q5SQQ9 86-172 K157R) above, with R72K counted along it
Sequence of HOXA4 (Q00056 201-287 W262F): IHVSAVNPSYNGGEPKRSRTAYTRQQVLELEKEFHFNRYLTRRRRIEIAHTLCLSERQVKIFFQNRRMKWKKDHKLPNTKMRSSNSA

## CCCATAAA
HOXB9 [1]
  binding signal: 9.63 upbm affinity estimate (log intensity, higher = more binding, comparable within an allelic series)
HOXC9 [2]
  binding signal: 12.8 upbm affinity estimate (log intensity, higher = more binding, comparable within an allelic series)
HOXA7 [3]
  binding signal: 10.4 upbm affinity estimate (log intensity, higher = more binding, comparable within an allelic series)
HOXC10 [4]
  binding signal: 12.5 upbm affinity estimate (log intensity, higher = more binding, comparable within an allelic series)
HOXB9 [5]
  binding signal: 12.2 upbm affinity estimate (log intensity, higher = more binding, comparable within an allelic series)
HOXC9 [6]
  binding signal: 13 upbm affinity estimate (log intensity, higher = more binding, comparable within an allelic series)
HOXD13 [7]
  binding signal: 11 upbm affinity estimate (log intensity, higher = more binding, comparable within an allelic series)
HOXC9 [8]
  binding signal: 12.8 upbm affinity estimate (log intensity, higher = more binding, comparable within an allelic series)
HOXD13 [9]
  binding signal: 12.3 upbm affinity estimate (log intensity, higher = more binding, comparable within an allelic series)
HOXC10 [10]
  binding signal: 11.9 upbm affinity estimate (log intensity, higher = more binding, comparable within an allelic series)
HOXD13 [11]
  binding signal: 12 upbm affinity estimate (log intensity, higher = more binding, comparable within an allelic series)
HOXB9 [12]
  binding signal: 12 upbm affinity estimate (log intensity, higher = more binding, comparable within an allelic series)
HOXC9 [13]
  binding signal: 11.2 upbm affinity estimate (log intensity, higher = more binding, comparable within an allelic series)
HOXA7 [14]
  binding signal: 8.63 upbm affinity estimate (log intensity, higher = more binding, comparable within an allelic series)

## CTAACGAG
VENTX [15]
  binding signal: 10.2 upbm affinity estimate (log intensity, higher = more binding, comparable within an allelic series)
HOXC9 [6]
  binding signal: 10.9 upbm affinity estimate (log intensity, higher = more binding, comparable within an allelic series)
HOXC9 [8]
  binding signal: 10.8 upbm affinity estimate (log intensity, higher = more binding, comparable within an allelic series)
HOXC9 [13]
  binding signal: 10.1 upbm affinity estimate (log intensity, higher = more binding, comparable within an allelic series)

## ACCGTTTA
VENTX [15]
  binding signal: 10.1 upbm affinity estimate (log intensity, higher = more binding, comparable within an allelic series)
VENTX [16]
  binding signal: 10.1 upbm affinity estimate (log intensity, higher = more binding, comparable within an allelic series)
PAX4
  binding signal: 10.4 upbm affinity estimate (log intensity, higher = more binding, comparable within an allelic series)

## GCGCGAAC
VENTX [15]
  binding signal: 8.01 upbm affinity estimate (log intensity, higher = more binding, comparable within an allelic series)
VENTX [17]
  binding signal: 8 upbm affinity estimate (log intensity, higher = more binding, comparable within an allelic series)
VENTX [16]
  binding signal: 8.06 upbm affinity estimate (log intensity, higher = more binding, comparable within an allelic series)
VAX1 [18]
  binding signal: 7.03 upbm affinity estimate (log intensity, higher = more binding, comparable within an allelic series)
VAX1 [19]
  binding signal: 7.1 upbm affinity estimate (log intensity, higher = more binding, comparable within an allelic series)
VAX1 [20]
  binding signal: 7.1 upbm affinity estimate (log intensity, higher = more binding, comparable within an allelic series)

## CCATTAAA
HOXB9 [1]
  binding signal: 10.1 upbm affinity estimate (log intensity, higher = more binding, comparable within an allelic series)
HOXC9 [2]
  binding signal: 13 upbm affinity estimate (log intensity, higher = more binding, comparable within an allelic series)
HOXA7 [3]
  binding signal: 11.5 upbm affinity estimate (log intensity, higher = more binding, comparable within an allelic series)
HOXC10 [4]
  binding signal: 12.5 upbm affinity estimate (log intensity, higher = more binding, comparable within an allelic series)
HOXB6 [21]
  binding signal: 9.87 upbm affinity estimate (log intensity, higher = more binding, comparable within an allelic series)
HOXB9 [5]
  binding signal: 12.4 upbm affinity estimate (log intensity, higher = more binding, comparable within an allelic series)
HOXC9 [6]
  binding signal: 13.1 upbm affinity estimate (log intensity, higher = more binding, comparable within an allelic series)
HOXD13 [7]
  binding signal: 10.6 upbm affinity estimate (log intensity, higher = more binding, comparable within an allelic series)
HOXC9 [8]
  binding signal: 13 upbm affinity estimate (log intensity, higher = more binding, comparable within an allelic series)
HOXD13 [9]
  binding signal: 11.9 upbm affinity estimate (log intensity, higher = more binding, comparable within an allelic series)
HOXC10 [10]
  binding signal: 12.2 upbm affinity estimate (log intensity, higher = more binding, comparable within an allelic series)
VAX1 [18]
  binding signal: 12.2 upbm affinity estimate (log intensity, higher = more binding, comparable within an allelic series)
HOXD13 [11]
  binding signal: 11.6 upbm affinity estimate (log intensity, higher = more binding, comparable within an allelic series)
HOXB9 [12]
  binding signal: 12.2 upbm affinity estimate (log intensity, higher = more binding, comparable within an allelic series)
HOXC9 [13]
  binding signal: 11.1 upbm affinity estimate (log intensity, higher = more binding, comparable within an allelic series)
VAX1 [19]
  binding signal: 11.9 upbm affinity estimate (log intensity, higher = more binding, comparable within an allelic series)
HOXA7 [14]
  binding signal: 8.59 upbm affinity estimate (log intensity, higher = more binding, comparable within an allelic series)
HOXA4
  binding signal: 10.9 upbm affinity estimate (log intensity, higher = more binding, comparable within an allelic series)
VAX1 [20]
  binding signal: 11.8 upbm affinity estimate (log intensity, higher = more binding, comparable within an allelic series)
HOXB6 [22]
  binding signal: 12 upbm affinity estimate (log intensity, higher = more binding, comparable within an allelic series)

## GCAATAAA
HOXB9 [1]
  binding signal: 10 upbm affinity estimate (log intensity, higher = more binding, comparable within an allelic series)
HOXC9 [2]
  binding signal: 13.2 upbm affinity estimate (log intensity, higher = more binding, comparable within an allelic series)
HOXA7 [3]
  binding signal: 11.2 upbm affinity estimate (log intensity, higher = more binding, comparable within an allelic series)
HOXC10 [4]
  binding signal: 12.8 upbm affinity estimate (log intensity, higher = more binding, comparable within an allelic series)
HOXB6 [21]
  binding signal: 9.94 upbm affinity estimate (log intensity, higher = more binding, comparable within an allelic series)
ALX4
  binding signal: 10.5 upbm affinity estimate (log intensity, higher = more binding, comparable within an allelic series)
HOXB9 [5]
  binding signal: 12.6 upbm affinity estimate (log intensity, higher = more binding, comparable within an allelic series)
HOXC9 [6]
  binding signal: 13.3 upbm affinity estimate (log intensity, higher = more binding, comparable within an allelic series)
HOXD13 [7]
  binding signal: 11 upbm affinity estimate (log intensity, higher = more binding, comparable within an allelic series)
HOXC9 [8]
  binding signal: 13.1 upbm affinity estimate (log intensity, higher = more binding, comparable within an allelic series)
HOXD13 [9]
  binding signal: 12.3 upbm affinity estimate (log intensity, higher = more binding, comparable within an allelic series)
HOXC10 [10]
  binding signal: 12.3 upbm affinity estimate (log intensity, higher = more binding, comparable within an allelic series)
HOXD13 [11]
  binding signal: 12.1 upbm affinity estimate (log intensity, higher = more binding, comparable within an allelic series)
HOXB9 [12]
  binding signal: 12.3 upbm affinity estimate (log intensity, higher = more binding, comparable within an allelic series)
HOXC9 [13]
  binding signal: 11.4 upbm affinity estimate (log intensity, higher = more binding, comparable within an allelic series)
HOXA7 [14]
  binding signal: 8.8 upbm affinity estimate (log intensity, higher = more binding, comparable within an allelic series)
HOXB6 [22]
  binding signal: 11.7 upbm affinity estimate (log intensity, higher = more binding, comparable within an allelic series)

## TAATCGGA
VENTX [15]
  binding signal: 10.4 upbm affinity estimate (log intensity, higher = more binding, comparable within an allelic series)
VENTX [16]
  binding signal: 10.6 upbm affinity estimate (log intensity, higher = more binding, comparable within an allelic series)
